{"source": "PubChem BioAssay AID1220", "about": "(Sanford-Burnham Center for Chemical Genomics, 2008)", "note": "Hit rate of the full screen: of about 190,000 compounds, about 1,300 (0.68%) were called active. For the sample, actives were picked, then their nearest neighbours and some compounds at random. Values without a mark were called inactive. No stated cut-off is given here; in the data, active means inhibition above about 50%; inactive means the rest.", "data": [{"biological_target": "Mannose-6-phosphate isomerase (Homo sapiens) (UniProt P34949)", "sequence (P34949 whole entry, looked up)": "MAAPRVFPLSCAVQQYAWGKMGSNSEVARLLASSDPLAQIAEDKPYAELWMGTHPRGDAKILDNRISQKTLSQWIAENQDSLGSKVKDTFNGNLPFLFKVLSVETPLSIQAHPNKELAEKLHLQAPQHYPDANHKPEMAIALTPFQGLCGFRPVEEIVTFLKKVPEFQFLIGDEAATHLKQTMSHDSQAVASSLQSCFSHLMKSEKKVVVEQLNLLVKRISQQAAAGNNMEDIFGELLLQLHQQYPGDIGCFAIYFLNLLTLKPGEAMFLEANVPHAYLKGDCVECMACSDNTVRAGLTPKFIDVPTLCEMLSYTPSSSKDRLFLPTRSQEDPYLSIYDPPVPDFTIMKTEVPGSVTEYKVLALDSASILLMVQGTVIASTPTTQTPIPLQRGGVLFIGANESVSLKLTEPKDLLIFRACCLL", "assay": "MPI inhibition at elevated mannose 6-phosphate – biochemical, fluorescence intensity, high mannose 6-phosphate, primary screen (AID 1220)", "conditions": "recombinant PMI enzyme, coupled fluorescence intensity; at 20 µM; hits give high values", "values": [{"smiles": "Oc1cccc(/C=N/Nc2cccc3cccnc23)c1", "inhibition": "20.3%"}, {"smiles": "Cc1ccccc1-n1c(=O)c2ccccc2n2cnnc12", "inhibition": "1.1%"}, {"smiles": "COc1cc(/C=C2/CCc3ccccc3C2=O)cc(OC)c1OC", "inhibition": "23.1%"}, {"smiles": "CCCn1c(SCC(=O)C(C)(C)C)nc2ccccc21", "inhibition": "-8.2%"}, {"smiles": "Cc1cccc(C(=O)NCCc2nnc(SCC(=O)Nc3nc(C)cs3)n2C)c1", "inhibition": "4%"}, {"smiles": "O=C(O)/C(=C\\c1ccc(Br)cc1)c1ccc(S(=O)(=O)N2CCCCC2)s1", "inhibition": "3.7%"}, {"smiles": "CCCNCC1C(Oc2ccc(Cl)cc2)C(=O)N1c1ccccc1C", "note": "(stereo unspecified)", "inhibition": "-6%"}, {"smiles": "O=S(=O)(Cc1ccccc1)NCC1CCCN(Cc2ccc3nonc3c2)C1", "note": "(stereo unspecified)", "inhibition": "7.4%"}, {"smiles": "Cc1cc[n+](-c2nc3ccccc3nc2C(=C=[N-])C#N)cc1", "inhibition": "51.9% (active)"}, {"smiles": "CO[C@H]1C=CO[C@@]2(C)Oc3c(C)c(O)c4c(O)c(c(C=NN5CCN(C)CC5)c(O)c4c3C2=O)NC(=O)C(C)=CC=C[C@H](C)[C@H](O)[C@@H](C)[C@@H](O)[C@@H](C)[C@H](OC(C)=O)[C@@H]1C", "inhibition": "42.7%"}, {"smiles": "COc1ccc(S(=O)(=O)NCCCCNS(=O)(=O)c2ccc(OC)cc2)cc1", "inhibition": "1.1%"}, {"smiles": "CCn1c(CNc2ccc(F)cc2)nnc1SCC(=O)Nc1ccccc1OC", "inhibition": "4%"}, {"smiles": "O=C(CCN1C(=O)/C(=C/C=C/c2ccccc2)SC1=S)Nc1cccnc1", "inhibition": "1.5%"}, {"smiles": "Cc1ccc(S(=O)(=O)/N=C2/C=C(C3C(=O)CC(C)(C)CC3=O)C(=O)c3ccccc32)cc1", "inhibition": "-3.6%"}, {"smiles": "CN(Cc1ccc(F)cc1)C(=O)CCc1nnc(-c2ccccc2)o1", "inhibition": "-0.8%"}, {"smiles": "COc1ccc(O)c(C=NCC(C)N=Cc2cc(OC)ccc2O)c1", "note": "(stereo unspecified)", "inhibition": "51.9% (active)"}, {"smiles": "COc1ccc([N+](=O)[O-])cc1NC(=O)CC(c1ccccc1)c1ccccc1", "inhibition": "7.4%"}, {"smiles": "Cn1ncc(N=Cc2ccccc2)c1C(=O)Nc1cccc(Cl)c1", "inhibition": "14.7%"}, {"smiles": "COc1cc(CN2CCN(C(=O)CC(C)C)CC2)cc(OC)c1OC", "inhibition": "-4.9%"}, {"smiles": "Cc1ccc(OCc2n[nH]c(=S)n2N)cc1C", "inhibition": "9.3%"}, {"smiles": "O=C(c1ccccc1)N(Cc1cccnc1)C1(C(=O)Nc2ccccc2)CCCCC1", "inhibition": "-14%"}, {"smiles": "CSc1nc(Cl)cc(Nc2ccccc2N)n1", "inhibition": "-3%"}, {"smiles": "CC(C)Cn1ccc(=O)n(CC(C)C)c1=O", "inhibition": "12%"}, {"smiles": "O=C(CN1CCCCCC1)Nc1ccc(F)c(F)c1", "inhibition": "-9.6%"}, {"smiles": "Cn1c(NC(=O)C2CCCO2)cc(=O)n(C)c1=O", "note": "(stereo unspecified)", "inhibition": "42.3%"}, {"smiles": "CCCCC(=Nc1ccc(N)cc1)C1=C(O)C(C(=O)OC)C(C)(C)CC1=O", "note": "(stereo unspecified)", "inhibition": "15.5%"}, {"smiles": "NS(=O)(=O)c1ccc(CCNC(=O)COC(=O)/C=C/c2ccc(Cl)cc2)cc1", "inhibition": "0.2%"}, {"smiles": "S=C(NCCc1ccccc1)Nc1ccc(Nc2ccccc2)cc1", "inhibition": "0%"}, {"smiles": "Nc1cc(Cl)ccc1N1CCOCC1", "inhibition": "-3.8%"}, {"smiles": "COC(=O)c1ccccc1NC1OC(=O)c2ccccc21", "note": "(stereo unspecified)", "inhibition": "8.6%"}, {"smiles": "O=C(Oc1cccc2cccnc12)c1cccc(-n2cnnn2)c1", "inhibition": "27.9%"}, {"smiles": "COc1ccc(C=C(c2nc3ccccc3s2)c2nc3ccccc3s2)cc1O", "inhibition": "31.1%"}, {"smiles": "O=C(COc1ccccc1)NCCSCc1ccco1", "inhibition": "5.1%"}, {"smiles": "COc1ccc(N2CC(NC(=O)NC(C)(C)C)CC2=O)cc1", "note": "(stereo unspecified)", "inhibition": "53.9% (active)"}, {"smiles": "Nc1nc(SCC(=O)NCC2CCCO2)n[nH]1", "note": "(stereo unspecified)", "inhibition": "5.9%"}, {"smiles": "CCN(C(=O)CN1CCN(c2ccc(O)cc2)CC1)c1c(N)n(Cc2ccccc2)c(=O)[nH]c1=O", "inhibition": "51.6% (active)"}, {"smiles": "COc1cccc(C(=O)NC(=S)Nc2ccc3oc(=O)ccc3c2)c1", "inhibition": "4.1%"}, {"smiles": "CCN1C=CC2=C(C#N)C(N)C(C#N)(C#N)C(c3ccccc3C(F)(F)F)C2C1", "note": "(stereo unspecified)", "inhibition": "5.1%"}, {"smiles": "COc1ccc(CNCC(O)(c2ccccc2)c2ccccc2)cc1OC", "inhibition": "-0.4%"}, {"smiles": "Cc1cc(=O)n2ccccc2c1C#N", "inhibition": "3.5%"}, {"smiles": "Cc1ncoc1C(=O)Nc1ccccc1-c1ccccc1", "inhibition": "-4.1%"}, {"smiles": "Cc1ccc(C(=O)N2CCOCC2)cc1S(=O)(=O)Nc1cccc(C)c1C", "inhibition": "-7%"}, {"smiles": "COCC(C)NC(=O)C(C)Oc1ccccc1", "note": "(stereo unspecified)", "inhibition": "-3.4%"}, {"smiles": "Cc1ccc(/C=C2\\C(=O)ON=C2c2ccccc2)o1", "inhibition": "5.3%"}, {"smiles": "COc1ccc(N=Cc2cc3c(cc2O)OC(N)=C(C#N)C3c2ccccc2)cc1", "note": "(stereo unspecified)", "inhibition": "50.4% (active)"}, {"smiles": "COc1ccc(NCc2cc3cc(OC)ccc3[nH]c2=O)cc1", "inhibition": "30.7%"}, {"smiles": "O=C(COc1ccccc1)Nc1ccc(CSc2ccccc2)cc1", "inhibition": "2.7%"}, {"smiles": "Cc1cccc(NCc2ccccc2O)c1C", "inhibition": "25.8%"}, {"smiles": "O=C1C(=Cc2ccco2)C(=O)c2ccccc21", "inhibition": "-11.7%"}, {"smiles": "Cc1ccc(/C(C#N)=C\\c2ccc(N3CCOCC3)o2)cc1", "inhibition": "14.1%"}, {"smiles": "COC(=O)C1=C(C)N(Cc2ccc(C)cc2)C(=O)/C1=C\\c1ccc(O)c(OC)c1", "inhibition": "58.7% (active)"}, {"smiles": "CCN(C(=O)CN1CCN(c2ccc(OC)cc2)CC1)c1c(N)n(Cc2ccccc2)c(=O)[nH]c1=O", "inhibition": "2.4%"}, {"smiles": "CC(=O)c1coc2c1cc(O)c1ccccc12", "inhibition": "4.7%"}, {"smiles": "COc1cc(/C=C(\\C#N)C(=O)c2c(C)[nH]c3ccccc23)cc(OC)c1OC", "inhibition": "10.2%"}, {"smiles": "CCOC(=O)c1c(C)oc2c1c(C(c1ccncc1)N1CCOCC1)c(O)c1ccccc12", "note": "(stereo unspecified)", "inhibition": "10.8%"}, {"smiles": "COc1cc(N)c(Cc2nccc3cc(OC)c(OC)cc23)cc1OC", "inhibition": "56.4% (active)"}, {"smiles": "O=C1CC(c2ccc(F)cc2)CC2=C1C=Nc1ccccc1N2", "note": "(stereo unspecified)", "inhibition": "-4.8%"}, {"smiles": "O=S(=O)(Nc1ccccc1O)c1cccc2cccnc12", "inhibition": "11.7%"}, {"smiles": "O=C(Nc1ccc(S(=O)(=O)Nc2ncccn2)cc1)C1COc2ccccc2O1", "note": "(stereo unspecified)", "inhibition": "8.2%"}, {"smiles": "O=C(C1=C[C@@H](c2coc3ccccc3c2=O)C[C@@H](OCc2ccc(CO)cc2)O1)N1CCOCC1", "inhibition": "-6.8%"}, {"smiles": "COc1cccc(CN(c2ccc3c(c2)CCC3)S(=O)(=O)c2ccc(-n3cnnn3)c(OC)c2)c1", "inhibition": "-3.4%"}, {"smiles": "O=C(CSc1cccc2cccc(Cl)c12)NC1=NCCS1", "inhibition": "51.9% (active)"}, {"smiles": "S=C(Nc1ccc(Cl)c(Cl)c1)N1CCOCC1", "inhibition": "10.9%"}, {"smiles": "CN1C(=S)SC(N(O)C(=O)Nc2ccccc2)C1(C)C", "note": "(stereo unspecified)", "inhibition": "10.2%"}, {"smiles": "CCOc1ccccc1-c1nc(-c2ccc(NC(=O)Cc3ccc(OC)cc3)cc2)no1", "inhibition": "-5.8%"}, {"smiles": "CCOc1cc(N2CCOCC2)c(OCC)cc1NC(=O)CN1CCCC1", "inhibition": "20.8%"}, {"smiles": "COc1ccc(N)c2c1C(=O)c1ccccc1C2=O", "inhibition": "23.8%"}, {"smiles": "C=CCNc1nc(N2CCCCC2)c(C#N)c2c1CN(Cc1ccccc1)CC2", "inhibition": "55.6% (active)"}, {"smiles": "NC(=O)COC(=O)c1cccc(NS(=O)(=O)/C=C/c2ccccc2)c1", "inhibition": "4.6%"}, {"smiles": "COC(=O)c1ccc(OC(=O)c2ccco2)cc1", "inhibition": "-6.2%"}, {"smiles": "Cc1ccc(NC(=S)Nc2ccc3nc(-c4ccccn4)c(-c4ccccn4)nc3c2)cc1C", "inhibition": "63.1% (active)"}, {"smiles": "O=C(Cn1cncn1)NCc1ccc(Cl)cc1", "inhibition": "-13.3%"}, {"smiles": "COc1ccc(NC(=S)Nc2ccc(OC(F)F)cc2)cn1", "inhibition": "58.2% (active)"}, {"smiles": "CC(=O)Nc1ccc(C(=O)n2nc(C)cc2C)cc1", "inhibition": "-3.3%"}, {"smiles": "Cc1ccc(/C=C2/C(=O)N(c3ccccc3)C(=S)N2C)o1", "inhibition": "52.2% (active)"}, {"smiles": "Clc1ncc(CSc2ccccc2)s1", "inhibition": "-2.5%"}, {"smiles": "Cc1cc(C=NCCO)c(C)n1-c1cc(Cl)ccc1Cl", "inhibition": "1.2%"}, {"smiles": "C/C(=C\\C(=S)Nc1ccccc1)Nc1cccc2ccccc12", "inhibition": "60.8% (active)"}, {"smiles": "O=C(CCC1COc2ccccc2O1)NCc1ccccc1", "note": "(stereo unspecified)", "inhibition": "0.9%"}, {"smiles": "CCN(CC)C(=O)COC(=O)c1cc(-c2ccc(OC)cc2)nc2ccccc12", "inhibition": "7%"}, {"smiles": "Oc1ccc(CN2CCc3ccccc3C2)c2cccnc12", "inhibition": "47.9%"}, {"smiles": "O=C(Nc1cccc(NC(=O)C2CCCO2)c1)c1ccco1", "note": "(stereo unspecified)", "inhibition": "13.7%"}, {"smiles": "CCN(CC)CCNC(=O)CSc1c2c(nc3cc(Cl)ccc13)CCCC2", "inhibition": "56.3% (active)"}, {"smiles": "COc1cc2c(cc1/C=C/C(=O)O)OC(C)C2", "note": "(stereo unspecified)", "inhibition": "13.7%"}, {"smiles": "Cc1ccc([N+](=O)[O-])c2cccnc12", "inhibition": "13.6%"}, {"smiles": "O=[N+]([O-])c1ccc2c(c1)ncn2-c1ccccc1", "inhibition": "-7.7%"}, {"smiles": "COC(=O)c1cccc(NS(C)(=O)=O)c1C", "inhibition": "-5.8%"}, {"smiles": "Nc1nc(-c2ccco2)nc(N2CCCCC2)n1", "inhibition": "2.4%"}, {"smiles": "COc1ccc(NC(=O)Nc2ccc(N3CCOCC3)c3nonc23)c(OC)c1", "inhibition": "55.8% (active)"}, {"smiles": "CC1(C)C(=O)NCCN1C(=O)CCCC(=O)O", "inhibition": "2.6%"}, {"smiles": "CC1CN(C(NC(=O)c2ccccc2)C(Cl)(Cl)Cl)CC(C)O1", "note": "(stereo unspecified)", "inhibition": "-6.4%"}, {"smiles": "O=S(=O)(Nc1c(S(=O)(=O)c2ccccc2)c2nc3ccccc3nc2n1C1CCCCC1)c1ccccc1", "inhibition": "59.7% (active)"}, {"smiles": "O=C(N/N=C/c1ccc(Br)o1)c1cccnc1", "inhibition": "5.3%"}, {"smiles": "CCc1ccc2c(c1)c1nc(C)sc1n2CC", "inhibition": "55.2% (active)"}, {"smiles": "COc1ccc(CNC(=O)C(c2ccncc2)N(C(=O)Cc2cccs2)c2ccccc2)cc1", "note": "(stereo unspecified)", "inhibition": "1.9%"}, {"smiles": "O=C(Nc1ccc(S(=O)(=O)Nc2ccc(F)cc2)cc1)c1ccc(CN2CCOCC2)cc1", "inhibition": "17%"}]}]}
